Reference: PubChem BioAssay (EPA / NIEHS)
The source made the active and inactive calls. The calls were made as follows: active = hit-call score of the fitted dose curve at least 0.9, where 1 is the maximum; inactive = score below 0.9.

Experiments:
[1] = ATG_CRE_CIS: Attagene CIS-FACTORIAL HepG2 Assay for human cAMP Responsive Element (CRE) binding protein 3 (AID 2282926); details: HepG2 CRE cis-reporter, Attagene multiplexed mRNA; actives raise or lower the signal
Procedure, shortened: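 Readout: fluorescently labelled reporter transcripts resolved by capillary electrophoresis after RT-PCR, taken 24 h post-dosing in transfected HepG2. Endogenous transcription factor activity drives each cis-element reporter; gain or loss of signal fitted relative to DMSO control.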

[2] = biological target: CCAAT/enhancer-binding protein beta (Homo sapiens) (UniProt P17676); experiment: ATG_C_EBP_CIS: Attagene CIS-FACTORIAL HepG2 Assay for human CCAAT/Enhancer Binding Protein (C/EBP) beta (AID 2282927); details: HepG2 Attagene cis-factorial transcription factor reporter; actives raise or lower the signal
Chain of CCAAT/enhancer-binding protein beta (Homo sapiens) (P17676 whole entry, looked up): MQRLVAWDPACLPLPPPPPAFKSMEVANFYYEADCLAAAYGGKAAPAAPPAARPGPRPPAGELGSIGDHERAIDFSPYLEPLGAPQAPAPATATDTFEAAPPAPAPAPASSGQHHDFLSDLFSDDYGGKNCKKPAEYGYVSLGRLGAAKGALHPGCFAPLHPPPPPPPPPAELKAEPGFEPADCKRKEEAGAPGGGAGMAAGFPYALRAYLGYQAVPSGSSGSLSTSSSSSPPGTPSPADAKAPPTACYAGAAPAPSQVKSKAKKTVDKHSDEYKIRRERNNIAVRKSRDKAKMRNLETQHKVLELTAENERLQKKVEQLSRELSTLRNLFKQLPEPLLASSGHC
Procedure, shortened: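 HepG2 transiently transfected with multiplexed reporter units under cis-regulatory promoters reporting endogenous C/EBPb activity. After 24 h exposure, reporter mRNA assayed by RT-PCR, fluorescent labelling, HpaI digestion and capillary electrophoresis; bidirectional fitting versus DMSO.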

[3] = ATG_DR4_LXR_CIS: Attagene CIS-FACTORIAL HepG2 Assay for human Liver X Receptor (LXR), DR4 submotif (AID 2282929); details: HepG2 Attagene DR4 cis-reporter, mRNA transcription; actives raise or lower the signal
Procedure, shortened: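 HepG2 cells transiently transfected with cis-promoter-driven multiplexed reporter units (DR4 element) were dosed for 24 h. Reporter mRNA was quantified by RT-PCR, fluorescent primer extension, HpaI digestion and capillary electrophoresis; bidirectional fitting versus DMSO baseline.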

[4] = ATG_AP_2_CIS: Attagene CIS-FACTORIAL HepG2 Assay for human Activator Protein 2 (AP-2) (AID 2282932); details: HepG2 AP-2 cis-reporter, Attagene transcription factor profiling; actives raise or lower the signal
Procedure, shortened: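 Liver-derived HepG2 line, cis-reporter system measuring endogenous factors; 24 h dosing; reporter mRNA detected by fluorescent RT-PCR and capillary electrophoresis.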

[5] = ATG_BRE_CIS: Attagene CIS-FACTORIAL HepG2 Assay for human Bone Morphogenetic Protein (BMP) Response Element (BRE) (AID 2282933); details: HepG2 BMP response element reporter, Attagene transcription factor profiling; actives raise or lower the signal
Procedure, shortened: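 Read-out: reporter mRNA induction quantified by RT-PCR and capillary electrophoresis after 24 h chemical exposure of transfected HepG2 cells. Endogenous factor activity on the BMP response element; gain or loss fitted against DMSO baseline.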

[6] = biological target: Transcription factor E2F1 (Homo sapiens) (UniProt Q01094); experiment: ATG_E2F_CIS: Attagene CIS-FACTORIAL HepG2 Assay for human E2F Transcription Factor 1 (AID 2282935); details: HepG2 Attagene cis-reporter, E2F reporter RNA transcripts; actives raise or lower the signal
Chain of Transcription factor E2F1 (Homo sapiens) (Q01094 whole entry, looked up): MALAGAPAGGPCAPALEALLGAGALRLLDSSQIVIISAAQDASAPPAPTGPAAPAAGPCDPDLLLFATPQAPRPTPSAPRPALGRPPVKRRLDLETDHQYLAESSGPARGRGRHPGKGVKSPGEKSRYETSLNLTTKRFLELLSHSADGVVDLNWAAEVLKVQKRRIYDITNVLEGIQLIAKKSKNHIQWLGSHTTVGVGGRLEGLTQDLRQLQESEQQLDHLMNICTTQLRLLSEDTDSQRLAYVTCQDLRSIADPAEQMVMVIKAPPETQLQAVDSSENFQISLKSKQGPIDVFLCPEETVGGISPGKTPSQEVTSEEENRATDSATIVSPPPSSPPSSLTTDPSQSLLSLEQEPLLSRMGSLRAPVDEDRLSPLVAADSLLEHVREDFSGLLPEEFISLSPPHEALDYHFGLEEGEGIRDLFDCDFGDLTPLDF
Procedure, shortened: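 Liver-derived HepG2 cells expressing transfected promoter-driven reporter units received test chemical for 24 hours. Signal gains or losses were fitted bidirectionally against DMSO.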

[7] = ATG_EGR_CIS: Attagene CIS-FACTORIAL HepG2 Assay for human Early Growth Response 1 (EGR1) (AID 2282938); details: HepG2 Attagene CIS-FACTORIAL EGR reporter mRNA; actives raise or lower the signal
Procedure, shortened: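 HepG2 cells transiently transfected with cis-promoter-driven multiplexed reporter transcription units; reporter mRNA measured 24 h after compound dosing by RT-PCR, 6-FAM primer extension, HpaI digestion and capillary electrophoresis. Bidirectional fit versus DMSO baseline.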

[8] = ATG_M_19_CIS: Attagene CIS-FACTORIAL HepG2 Assay for M19 Transcription Factor (Internal Marker) (AID 2282939); details: HepG2 Attagene CIS-FACTORIAL M19 internal marker reporter; actives raise or lower the signal
Procedure, shortened: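 Readout: fluorescent reporter-transcript fragments by capillary electrophoresis after RT-PCR. Human HepG2 liver cells carried transfected MRTU constructs reporting endogenous transcription-factor activity; exposure 24 h. Gain or loss of signal fitted relative to DMSO.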

[9] = ATG_Ets_CIS: Attagene CIS-FACTORIAL HepG2 Assay for human Erythroblast Transformation Specific (ETS) (AID 2282941); details: HepG2 ETS cis-reporter transcription, actives raise or lower the signal
Procedure, shortened: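 Multiplexed reporter transcript profiling: HepG2, 24 h treatment, total RNA to cDNA, PCR, 6-FAM labelling, HpaI cut, capillary electrophoresis. Gain- or loss-of-signal fitted against DMSO.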

[10] = biological target: Hepatocyte nuclear factor 3-beta (Homo sapiens) (UniProt Q9Y261); experiment: ATG_FoxA2_CIS: Attagene CIS-FACTORIAL HepG2 Assay for human Forkhead box A2 (FOXA2) (AID 2282942); details: HepG2 cis-reporter transcription factor activity, 24 h; actives raise or lower the signal
Chain of Hepatocyte nuclear factor 3-beta (Homo sapiens) (Q9Y261 whole entry, looked up): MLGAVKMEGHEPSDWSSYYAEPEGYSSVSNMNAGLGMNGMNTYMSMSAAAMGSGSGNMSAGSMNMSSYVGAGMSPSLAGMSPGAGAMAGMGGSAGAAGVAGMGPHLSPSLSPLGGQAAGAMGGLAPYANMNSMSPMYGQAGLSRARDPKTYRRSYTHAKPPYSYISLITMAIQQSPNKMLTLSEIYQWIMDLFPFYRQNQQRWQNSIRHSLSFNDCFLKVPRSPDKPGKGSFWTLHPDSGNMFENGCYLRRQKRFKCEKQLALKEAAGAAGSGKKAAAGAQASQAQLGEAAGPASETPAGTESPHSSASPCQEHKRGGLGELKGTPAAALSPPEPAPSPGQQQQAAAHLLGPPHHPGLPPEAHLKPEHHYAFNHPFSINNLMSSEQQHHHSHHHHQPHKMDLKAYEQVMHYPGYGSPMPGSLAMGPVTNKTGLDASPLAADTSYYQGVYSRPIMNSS
Procedure, shortened: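 HepG2 cells transiently transfected with multiple cis-regulated reporter transcription units, dosed for 24 h. Reporter mRNA measured by RT-PCR, 6-FAM labelling, HpaI digestion and capillary electrophoresis; bidirectional fitting against DMSO baseline.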

[11] = ATG_FoxO_CIS: Attagene CIS-FACTORIAL HepG2 Assay for human Forkhead box O (FoxO) (AID 2282943); details: HepG2 Attagene cis-reporter, FoxO element, mRNA; actives raise or lower the signal
Procedure, shortened: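 HepG2 cells transiently transfected with cis-element-driven reporter units report endogenous FoxO activity. After 24 h chemical exposure, reporter mRNA quantified by RT-PCR, fluorescent labeling, HpaI digestion and capillary electrophoresis; bidirectional fit versus DMSO.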

[12] = ATG_GATA_CIS: Attagene CIS-FACTORIAL HepG2 Assay for human GATA Binding Protein (AID 2282944); details: HepG2 GATA cis-element reporter, Attagene multiplex mRNA; actives raise or lower the signal
Procedure, shortened: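 Read-out: fluorescent reporter mRNA fragments resolved by capillary electrophoresis after RT-PCR. Human liver HepG2 cells carried transiently transfected cis-regulated reporter constructs; chemicals incubated 24 h; gain or loss of signal fitted relative to DMSO.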

[13] = ATG_GLI_CIS: Attagene CIS-FACTORIAL HepG2 Assay for human Zinc Finger Protein GLI1 (AID 2282945); details: HepG2, Attagene cis-factorial reporter mRNA, GLI element; actives raise or lower the signal
Procedure, shortened: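 Transiently transfected HepG2 cells report endogenous transcription factor activity via cis-element-driven reporter units. After 24 h compound exposure, reporter mRNA was measured by RT-PCR with capillary electrophoresis; bidirectional fitting against DMSO baseline.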

[14] = ATG_M_06_CIS: Attagene CIS-FACTORIAL HepG2 Assay for M06 Transcription Factor (Internal Marker) (AID 2282950); details: HepG2 Attagene CIS-FACTORIAL M06 internal marker reporter; actives raise or lower the signal
Procedure, shortened: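 Terse: HepG2, transient MRTU transfection (FuGene 6), 24 h dosing; total RNA, oligo(dT) RT, PCR, FAM label, HpaI cut, capillary electrophoresis; bidirectional fit vs DMSO baseline; background-control endpoint.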

[15] = ATG_MRE_CIS: Attagene CIS-FACTORIAL HepG2 Assay for human Metal Responsive Element (MRE) (AID 2282954); details: HepG2 MRE cis-reporter transcription, Attagene multiplex; actives raise or lower the signal
Procedure, shortened: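 Measured here is mRNA induction from an MRE cis-element reporter in HepG2 after 24 h, quantified by fluorescence of labelled RT-PCR products on capillary electrophoresis; gain- and loss-of-signal fits use DMSO as baseline.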

[16] = biological target: Paired box protein Pax-6 (Homo sapiens) (UniProt P26367); experiment: ATG_Pax6_CIS: Attagene CIS-FACTORIAL HepG2 Assay for human Paired Box 6 (PAX6) (AID 2282956); details: HepG2 CIS-FACTORIAL PAX6 reporter transcription, RNA readout; actives raise or lower the signal
Chain of Paired box protein Pax-6 (Homo sapiens) (P26367 whole entry, looked up): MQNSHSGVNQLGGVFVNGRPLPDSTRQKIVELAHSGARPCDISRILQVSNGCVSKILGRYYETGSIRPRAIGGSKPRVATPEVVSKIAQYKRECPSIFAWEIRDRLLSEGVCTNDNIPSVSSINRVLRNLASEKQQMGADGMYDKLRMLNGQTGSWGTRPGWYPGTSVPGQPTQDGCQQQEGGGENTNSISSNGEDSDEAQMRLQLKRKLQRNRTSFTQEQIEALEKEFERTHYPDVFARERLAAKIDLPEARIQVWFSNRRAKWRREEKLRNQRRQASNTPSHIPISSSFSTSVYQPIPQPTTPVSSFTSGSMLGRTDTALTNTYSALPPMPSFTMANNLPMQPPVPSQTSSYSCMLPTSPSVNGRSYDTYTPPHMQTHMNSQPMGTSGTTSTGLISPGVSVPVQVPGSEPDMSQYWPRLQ
Procedure, shortened: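 Values derive from bidirectional curve fitting of reporter mRNA signal relative to DMSO. HepG2 cells bearing transfected cis-regulated MRTUs were exposed for 24 h; transcripts were read by RT-PCR and capillary electrophoresis.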

[17] = ATG_PXRE_CIS: Attagene CIS-FACTORIAL HepG2 Assay for human Pregnane X Receptor Element (PXRE) (AID 2282957); details: HepG2 Attagene CIS-FACTORIAL PXRE reporter, mRNA; actives raise or lower the signal
Procedure, shortened: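 Read-out: fluorescence of reporter-specific RT-PCR products resolved by capillary electrophoresis, fitted bidirectionally relative to DMSO. Human HepG2 liver cells carried transfected cis-promoter reporter units and were exposed to chemicals for 24 h.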

[18] = ATG_Sox_CIS: Attagene CIS-FACTORIAL HepG2 Assay for human SRY-box transcription factor (SOX) (AID 2282960); details: HepG2 Attagene cis-factorial SOX reporter, mRNA; actives raise or lower the signal
Procedure, shortened: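 HepG2 cells transiently transfected with cis-element-driven multiple reporter transcription units, dosed 24 h; reporter mRNA measured by RT-PCR, FAM labelling, HpaI digestion and capillary electrophoresis. Bidirectional fit versus DMSO baseline.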

[19] = biological target: Transcription factor Sp1 (Homo sapiens) (UniProt P08047); experiment: ATG_Sp1_CIS: Attagene CIS-FACTORIAL HepG2 Assay for human Specificity Protein 1 (Sp1) (AID 2282961); details: HepG2 Sp1 cis-reporter transcription, actives raise or lower the signal
Chain of Transcription factor Sp1 (Homo sapiens) (P08047 whole entry, looked up): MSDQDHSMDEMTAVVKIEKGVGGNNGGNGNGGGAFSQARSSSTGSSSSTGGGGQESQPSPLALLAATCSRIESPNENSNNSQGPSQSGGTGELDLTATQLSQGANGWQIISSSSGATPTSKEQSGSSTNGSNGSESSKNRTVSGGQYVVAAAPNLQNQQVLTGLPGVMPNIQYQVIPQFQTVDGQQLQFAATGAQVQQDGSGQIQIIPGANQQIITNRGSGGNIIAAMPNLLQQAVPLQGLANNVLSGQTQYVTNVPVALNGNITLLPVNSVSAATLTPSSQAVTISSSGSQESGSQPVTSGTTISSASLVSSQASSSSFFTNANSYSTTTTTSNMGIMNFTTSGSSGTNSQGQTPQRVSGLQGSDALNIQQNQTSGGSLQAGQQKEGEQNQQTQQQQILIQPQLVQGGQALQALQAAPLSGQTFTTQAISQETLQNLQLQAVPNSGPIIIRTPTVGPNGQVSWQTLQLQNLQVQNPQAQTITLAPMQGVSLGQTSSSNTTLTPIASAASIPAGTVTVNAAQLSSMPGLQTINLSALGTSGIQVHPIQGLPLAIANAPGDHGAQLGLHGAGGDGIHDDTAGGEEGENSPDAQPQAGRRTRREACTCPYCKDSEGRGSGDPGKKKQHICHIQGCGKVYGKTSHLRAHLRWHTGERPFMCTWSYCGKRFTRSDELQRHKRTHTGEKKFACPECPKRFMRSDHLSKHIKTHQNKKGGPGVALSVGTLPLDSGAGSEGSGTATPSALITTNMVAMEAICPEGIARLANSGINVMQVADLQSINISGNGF
Procedure, shortened: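 HepG2 cells transiently transfected with multiple reporter transcription units driven by cis-regulatory elements; Sp1-responsive reporter mRNA measured 24 h after dosing by RT-PCR and capillary electrophoresis fluorescence, fitted bidirectionally against DMSO baseline.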

[20] = ATG_SREBP_CIS: Attagene CIS-FACTORIAL HepG2 Assay for human Sterol Regulatory Element Binding (SREBP) (AID 2282962); details: HepG2 Attagene cis-factorial SREBP reporter, mRNA; actives raise or lower the signal
Procedure, shortened: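 Values derive from bidirectional curve fitting with DMSO as baseline. The underlying measurement is reporter mRNA from cis-element-regulated units in transiently transfected HepG2, quantified by RT-PCR and capillary electrophoresis after 24 h exposure.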

Measured: outcome

O=C(O)C(Br)Br
inactive: [1] | [2] | [3] | [4] | [5] | [6] | [7] | [8] | [9] | [10] | [11] | [12] | [13] | [14] | [15] | [16] | [17] | [18] | [19] | [20]

CC=Cc1ccc2c(c1)OCO2
inactive: [1] | [2] | [3] | [4] | [5] | [6] | [7] | [8] | [9] | [10] | [11] | [12] | [13] | [14] | [15] | [16] | [17] | [18] | [19] | [20]

CC1CCC(=O)O1 (stereo not given)
inactive: [1] | [2] | [3] | [4] | [5] | [6] | [7] | [8] | [9] | [10] | [11] | [12] | [13] | [14] | [15] | [16] | [17] | [18] | [19] | [20]

O=C(CCN1CC1)OCC(CO)(COC(=O)CCN1CC1)COC(=O)CCN1CC1
inactive: [1] | [2] | [3] | [4] | [5] | [6] | [7] | [8] | [9] | [10] | [11] | [12] | [13] | [14] | [15] | [16] | [17] | [18] | [19] | [20]

COC(=O)COc1ccc(Cl)cc1Cl
inactive: [1] | [2] | [3] | [4] | [5] | [6] | [7] | [8] | [9] | [10] | [11] | [12] | [13] | [14] | [15] | [16] | [17] | [18] | [19] | [20]
